Assay results taken from PubChem BioAssay (Tox21).
Where “and” joins values, the source holds several entries; their conditions need not be identical. Equal values may be shown once. Inconclusive results are not listed. Some structures have more than one record in an assay (separate samples or runs), and their calls can disagree. Calls of active or inactive are those of the source. Unless noted, the call rests on the fitted dose curve; in most records, active means well fitted curve in the direction sought with a large enough effect in the repeat runs; inconclusive means weak or mixed curves; inactive means no such curve, though single readings can be large; an effect the other way counts as inactive or inconclusive.

How the values were obtained:
[1] = qHTS assay to identify small molecule agonists of H2AX (AID 1224845; active means well fitted activation curve with a large enough effect in the signal ratio in the repeat runs, not every such curve was filed as active; the % refers to the signal ratio; further: potency means the concentration at half of the fitted maximal effect)
Outline: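 Wild-type CHO-K1 cells, plated overnight, exposed 3hr at 37C to 15 concentrations (0.76% DMSO final). Lysed, then HTRF anti-pH2AX (S139) cryptate and anti-H2AX-d2 antibodies, 24 hr room temperature; 665/620 nm emission read.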

[2] = qHTS assay to identify small molecule agonists of H2AX - cell viability counter screen (AID 1224847; calls by dose curve; further: nearly all actives have a fitted effect of over 30% in size; further: potency means the concentration at half of the fitted maximal effect; on activity change, negative = cytotoxicity: top concentration of the series differs between compounds)
Outline: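 Quantitative HTS viability measurement: CHO-K1 wild-type cells in serum (10% FBS) medium, short 3 hr drug exposure at 37C with 0.76% DMSO, CellTiter-Glo luminescent detection.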

[3] = qHTS assay to identify small molecule antagonists of the estrogen related receptor (ERR) signaling pathway from Tox21 library (AID 1224848); further: nearly all actives have a fitted effect of over 50% in size; further: potency means the concentration at half of the fitted maximal effect
Outline: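 Luminescent reporter read-out (ONE-Glo) from NTP's ERR cell line after 18 h treatment at 37 C with DMSO-dissolved Tox21 compounds; cells pre-plated 6 h beforehand at 2,000 per well.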

[4] = qHTS assay to identify small molecule agonists of the estrogen related receptor (ERR) signaling pathway from Tox21 library (AID 1224849; calls by dose curve; further: nearly all actives have a fitted effect of over 15% in size); conditions: ERR reporter cell line, ONE-Glo luciferase, 18 h; at 92.4 µM (top of the series) unless noted
Outline: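 Six hours post-seeding at 37 C/5% CO2, ERR cells receive DMSO-solubilised compounds; after 18 h at 37 C, ONE-Glo reagent is applied and luminescence recorded.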

[5] = qHTS RealTime-Glo MT Cell Viability Assay in HepG2 cells - 24 hour (AID 1224867); further: nearly all actives have a fitted effect of over 50% in size; further: potency means the concentration at half of the fitted maximal effect
Outline: (§1)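 HepG2 suspension premixed with RealTime-Glo reagents is plated at 600 cells per well and left 5 h at 37 C/5% CO2. Compounds in DMSO then go in, and bioluminescence reflecting viable cell number is recorded over 40 h.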

[6] = A CellTox Green Cytotoxicity Assay to monitor cytotoxicity in HEK293 cells - 0 hour (AID 1224869); further: nearly all actives have a fitted effect of over 50% in size
Outline: (§2)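 Seeding of HEK293 cells together with cytotoxicity dye preceded a 5 h incubation at 37 C/5% CO2. Test compounds in DMSO were then added and fluorescence monitored across 40 h.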

[7] = qHTS RealTime-Glo MT Cell Viability Assay in HepG2 cells - 40 hour (AID 1224870); further: nearly all actives have a fitted effect of over 50% in size; further: potency means the concentration at half of the fitted maximal effect
Outline: (§3)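 HepG2 cells (600/well) mixed with RealTime-Glo MT reagent, settled 5 h at 37 C/5% CO2 before compound addition. Nonlytic NanoLuc luminescence from viable-cell prosubstrate reduction read repeatedly during 40 h treatment at 37 C.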

[8] = A CellTox Green Cytotoxicity Assay to monitor cytotoxicity in HEK293 cells - 40 hour (AID 1224871); further: nearly all actives have a fitted effect of over 45% in size; further: potency means the concentration at half of the fitted maximal effect
Outline: as §2

[9] = qHTS RealTime-Glo MT Cell Viability Assay in HEK293 cells - 16 hour (AID 1224872); further: nearly all actives have a fitted effect of over 50% in size; further: potency means the concentration at half of the fitted maximal effect; on activity change, negative = cytotoxicity: top concentration of the series differs between compounds
Outline: (§4)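 Reads taken at 0, 8, 16, 24, 32 and 40 h from the same wells. HEK293 cells (600/well) carried RealTime-Glo reagents from seeding, with compound added after a 5 h settle at 37 C.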

[10] = qHTS RealTime-Glo MT Cell Viability Assay in HepG2 cells - 8 hour (AID 1224873); further: nearly all actives have a fitted effect of over 55% in size; further: potency means the concentration at half of the fitted maximal effect
Outline: as §3

[11] = qHTS RealTime-Glo MT Cell Viability Assay in HEK293 cells - 40 hour (AID 1224874); conditions: RealTime-Glo luminescence; max response: stronger effect = lower value; further: nearly all actives have a fitted effect of over 50% in size; further: potency means the concentration at half of the fitted maximal effect
Outline: (§5)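 Tox21 screen in HEK293 using RealTime-Glo MT chemistry, with cells and reagent co-dispensed. Luminescence proportional to viable cell number was captured at intervals during 40 h compound exposure at 37 C.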

[12] = A CellTox Green Cytotoxicity Assay to monitor cytotoxicity in HEK293 cells - 24 hour (AID 1224875); further: nearly all actives have a fitted effect of over 45% in size; further: potency means the concentration at half of the fitted maximal effect
Outline: as §2

[13] = A CellTox Green Cytotoxicity Assay to monitor cytotoxicity in HepG2 cells - 16 hour (AID 1224876); further: nearly all actives have a fitted effect of over 45% in size; further: potency means the concentration at half of the fitted maximal effect
Outline: (§6)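 Nonlytic assay: viable cells exclude the dye, so fluorescence scales with cell death. HepG2 at 600 cells/well, compounds added after 5 h, signal read across 40 h.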

[14] = qHTS RealTime-Glo MT Cell Viability Assay in HepG2 cells - 32 hour (AID 1224877); further: nearly all actives have a fitted effect of over 55% in size; further: potency means the concentration at half of the fitted maximal effect
Outline: as §1

[15] = A CellTox Green Cytotoxicity Assay to monitor cytotoxicity in HepG2 cells - 24 hour (AID 1224878); further: nearly all actives have a fitted effect of over 45% in size; further: potency means the concentration at half of the fitted maximal effect
Outline: as §6

[16] = A CellTox Green Cytotoxicity Assay to monitor cytotoxicity in HepG2 cells - 40 hour (AID 1224879); further: nearly all actives have a fitted effect of over 40% in size; further: potency means the concentration at half of the fitted maximal effect
Outline: as §6

[17] = qHTS RealTime-Glo MT Cell Viability Assay in HEK293 cells - 0 hour (AID 1224880)
Outline: as §5

[18] = A CellTox Green Cytotoxicity Assay to monitor cytotoxicity in HEK293 cells - 32 hour (AID 1224881); further: nearly all actives have a fitted effect of over 40% in size; further: potency means the concentration at half of the fitted maximal effect
Outline: as §2

[19] = qHTS RealTime-Glo MT Cell Viability Assay in HEK293 cells - 32 hour (AID 1224868); further: nearly all actives have a fitted effect of over 50% in size; further: potency means the concentration at half of the fitted maximal effect; on activity change, negative = cytotoxic: top concentration of the series differs between compounds
Outline: as §4

[20] = qHTS assay to identify small molecule agonists of the hypoxia (HIF-1) signaling pathway (AID 1224846; active means well fitted activation curve with a large enough effect in the signal ratio in the repeat runs, not every such curve was filed as active; the % refers to the signal ratio)
Outline: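 Hypoxia-pathway activation was scored as increased beta-lactamase from an HRE-controlled reporter in ME-180 cells; plated at 2,000 cells per well with 0.5% dialyzed FBS, they were exposed 17 hrs to compounds and then given CCF4-AM.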
On the % scale 0 is the no-effect control and ±100 the full control effect.

CCCCCCCCCCCCCC[n+]1ccccc1
inactive: Potency [1] | activity change, positive = activation [4] -77.5% | Potency [6] | Potency [17]
active: Potency [2] 56.6 µM | Potency [3] 1.37 µM | Potency [5] 19.5 µM | Potency [7] 9.77 µM | Potency [8] 38.9 µM | Potency [9] 27.5 µM | Potency [10] 49 µM | Potency [11] 1.74 µM | Potency [12] 38.9 µM | Potency [13] 19.5 µM | Potency [14] 12.3 µM | Potency [15] 15.5 µM | Potency [16] 11 µM | Potency [18] 34.7 µM

CC(=O)Oc1ccc(C2(c3ccc(OC(C)=O)cc3)Oc3ccccc3NC2=O)cc1
inactive: Potency [1] | Potency [2] | Potency [5] | Potency [6] | Potency [7] | Potency [8] | Potency [9] | Potency [13] | Potency [14] | Potency [17] | Potency [18]

CC(C)(c1cc(Br)c(O)c(Br)c1)c1cc(Br)c(O)c(Br)c1
inactive: activity change, positive = activation [4] -21.4% and -40.7% and -13.4% | Potency [5] | Potency [19] | Potency [6] | Potency [7] | Potency [8] | Potency [9] | Potency [10] | max response [11] -17.7% | Potency [12] | Potency [13] | Potency [14] | Potency [15] | Potency [16] | Potency [18]
54.3 µM (active) and inactive: Potency [3]
active: Potency [1] 113 µM

O=S(=O)(O)c1cc(S(=O)(=O)O)c2ccc3c(S(=O)(=O)O)cc(S(=O)(=O)O)c4ccc1c2c43
inactive: activation [20] -0.0206% [at 15.8 µM] | activity change, negative = cytotoxicity [2] 4.65% [at 31.6 µM] | activity, negative = inhibition [3] 17.9% [at 19 µM] | activity change, positive = activation [4] 9.26% [at 19 µM] | activity change, negative = cytotoxicity [5] 3.52% [at 15.8 µM] | activity change, negative = cytotoxic [19] 2.34% [at 15.8 µM] | cytotoxicity [6] -7.26% [at 15.8 µM] | cytotoxicity increase [8] -6.93% [at 15.8 µM] | activity change, negative = cytotoxicity [9] 1.53% [at 15.8 µM] | viability change, negative = cytotoxic [10] 0.921% [at 15.8 µM] | max response [11] 2.05% | activity change [12] -0.396% [at 15.8 µM, stronger effect = higher value] | cytotoxicity increase [13] -4.69% [at 15.8 µM] | activity change, negative = cytotoxic [14] 5.28% [at 15.8 µM] | cytotoxicity [15] -8.46% [at 15.8 µM] | cytotoxicity increase [16] -11.4% [at 15.8 µM] | activity change, negative = cytotoxicity [17] 3.1% [at 15.8 µM] | cytotoxicity increase [18] -1.7% [at 15.8 µM]

CC(C)C(=O)OCc1ccccc1
inactive: outcome [20] | Potency [2] | Potency [5] | Potency [6] | Potency [7] | Potency [10] | max response [11] 18.1% | Potency [14]

CCCCCCCCCCOCC(O)CN (centres undefined)
inactive: outcome [20] | activity change, positive = activation [4] -64% [at 42.5 µM] | Potency [6]
active: Potency [2] 55.2 µM | Potency [5] 15.1 µM | Potency [19] 23.9 µM | Potency [7] 15.1 µM | Potency [8] 26.8 µM | Potency [9] 23.9 µM | Potency [11] 23.9 µM | Potency [12] 23.9 µM | Potency [13] 19 µM | Potency [14] 15.1 µM | Potency [15] 15.1 µM

Oc1cc2ccccc2cc1O
inactive: outcome [20] | Potency [2] | Potency [5] | Potency [6] | Potency [7] | Potency [10] | Potency [13] | Potency [14] | Potency [15] | Potency [16]

COC(=O)CC(C)CCC=C(C)C (centres undefined)
inactive: outcome [20] | Potency [2] | Potency [3] | activity change, positive = activation [4] 1.82% | Potency [5] | Potency [19] | Potency [6] | Potency [7] | Potency [8] | Potency [9] | Potency [10] | max response [11] 7.75% | Potency [12] | Potency [13] | Potency [14] | Potency [15] | Potency [16] | Potency [17] | Potency [18]

CC1CCCNC1 (centres undefined)
inactive: Potency [1] | Potency [5] | Potency [6] | Potency [8] | Potency [9] | Potency [12] | Potency [13] | Potency [14] | Potency [15] | Potency [16] | Potency [17] | Potency [18]

O=C1NC2CCCCN2C12CCN(CCCN1c3ccccc3CCc3ccc(Cl)cc31)CC2 (centres undefined)
active: Potency [3] 23.7 µM | Potency [5] 23.9 µM | Potency [19] 9.52 µM | Potency [7] 23.9 µM | Potency [8] 21.3 µM | Potency [9] 8.49 µM | Potency [11] 8.49 µM | Potency [13] 23.9 µM | Potency [14] 23.9 µM | Potency [15] 23.9 µM | Potency [16] 23.9 µM | Potency [18] 21.3 µM
inactive: outcome [20] | activity change, positive = activation [4] -64.1% [at 42.5 µM] | Potency [6] | Potency [17]

CN1[C@@H]2CC[C@H]1CC(OC(=O)C(CO)c1ccccc1)C2 (some centres undefined)
inactive: Potency [1] | Potency [5] | Potency [19] | Potency [6] | Potency [7] | Potency [8] | Potency [9] | Potency [10] | max response [11] -0.934% and 16.5% | Potency [12] | Potency [13] | Potency [14] | Potency [15] | Potency [16] | Potency [17]

CCN(CC)CCSC(=O)C(c1ccccc1)c1ccccc1
inactive: outcome [20] | Potency [5] | Potency [19] | Potency [6] | Potency [7] | Potency [9] | Potency [10] | Potency [13] | Potency [14] | Potency [15] | Potency [17]
